KB-3-1 tox: qHTS assay for MDR1-selective chemotherapeutics: Primary screen using the parental adenocarcinoma cell KB-3-1. KB-3-1 viability, CellTiter-Glo ATP luminescence, 72 h. Potency, µM (highest dose often 46.1 µM), actives largely listed as cytotoxic. 400,000 compounds, 1.4% hits. AID 1347075, 2019; also: % is scaled to controls: 0 for no effect and ±100 for the full control effect; nearly all actives have a fitted effect of over 60% in size
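Using CellTiter-Glo luminescence, growth of non-resistant KB-3-1 adenocarcinoma cells is assessed 72 h after pin-tool compound addition at 37 °C. Normalized responses across the concentration series yield fitted curves.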
ATXN viability: Viability Counterscreen for Primary qHTS for Inhibitors of ATXN expression; Potency, µM (top dose mostly 56.7 µM), most hits filed as cytotoxic; S2 cells (HEK-293 line with an ATXN2-luciferase reporter) viability, CellTiter-Fluor protease fluorescence, 24 h; 400,000 compounds, 0.49% hits; also: nearly all actives have a fitted effect of over 40% in size
HT1080-NT tox: qHTS for induction of synthetic lethality in tumor cells producing 2HG: qHTS for the HT-1080-NT fibrosarcoma cell line. HT-1080-NT fibrosarcoma viability, CellTiter-Glo ATP luminescence, 48 h. 360,000 compounds, 1.6% hits. Potency, µM (doses to about 46.1 µM), for the others: at the top dose activity, negative = less viability, actives largely listed as cytotoxic. AID 686970, 2013;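 also: NT is the 2HG producing partner of a matched IDH1 knockdown line; 0% = DMSO-treated cells and -100% = media-only wells without cells; nearly all actives have a fitted effect of over 55% in size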
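Viability of the 2HG-overproducing fibrosarcoma line after 48 hours of compound exposure at 37 degrees C was determined by luminescence with CellTiter-Glo, and concentration-effect curves were then fitted and categorized.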
KB-V1 MDR tox: qHTS assay for MDR1-selective chemotherapeutics: Primary screen using the drug-selected MDR subline cells KB-V1; Potency, µM (top dose mostly 46.1 µM), hits mostly cytotoxic; 400,000 compounds, 3.4% hits; KB-V1 MDR cells viability, CellTiter-Glo, 72 h; AID 1347076, 2019; also: % is scaled to controls: 0 for no effect and ±100 for the full control effect; nearly all actives have a fitted effect of over 60% in size
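Cytotoxicity via CellTiter-Glo luminescence after 72 h compound exposure at 37 degrees C. Cells: drug-selected KB-V1 line, DMEM phenol-red free plus 10% FBS. Compounds tested at multiple concentrations; normalized data fitted to concentration-effect curves.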
HT1080 IDH1KD tx: qHTS for induction of synthetic lethality in tumor cells producing 2HG: qHTS for the HT-1080-IDH1KD cell line. HT-1080 IDH1 knockdown viability, ATP luminescence, 48 h. Potency, µM (highest dose often 46.1 µM), inactives show at the top dose activity, negative = toxicity, most hits filed as cytotoxic. 360,000 compounds, 2% hits. AID 686971, 2013;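 also: 0% = DMSO wells and -100% = cell-free medium wells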
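IDH1KD HT-1080 cells, 750/well, RPMI + 5% FBS; compound pinned after 2 h settling; 48 h, 37 °C; CellTiter-Glo luminescence; % activity normalised to DMSO and no-cell wells; curves fitted, classed by r2 and efficacy.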
ATXN2 expr inh: Primary qHTS for Inhibitors of ATXN expression | HEK-293 ATXN2-luciferase reporter, luminescence, 24 h | Potency, µM (titrated, usually from 57 µM), without a hit: at the top dose activity change, negative = inhibition, hits mostly inhibitors | 360,000 compounds, 0.72% hits; also: % is scaled to controls: 0 for no effect and ±100 for the full control effect; nearly all actives have a fitted effect of over 55% in size
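ATXN2-luciferase reporter cells (luciferase flanked by upstream and downstream ATXN2 gene portions) were treated 24 h at 37 °C with compounds at up to 57 uM. SteadyGlo luminescence gave expression; GF-AFC fluorescence gave viability.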
Active calls of the source: *; i = inactive; ? = inconclusive; . = no result shown; [ ] = dose if it differs, or a comment. In the library only some 6.2% were active in any assay of this set; here they are far more common. Calls follow the shape of the dose curve; as a rule, active = well fitted curve in the direction sought with a large enough effect; inconclusive = small, poorly fitted or top-dose-only effect, or another doubt; inactive = no such curve, though single readings can be large; an effect the other way counts as inactive or inconclusive. Potency is read from the fitted curve at half-maximal effect.

SMILES	KB-3-1 tox	ATXN viability	HT1080-NT tox	KB-V1 MDR tox	HT1080 IDH1KD tx	ATXN2 expr inh
O=C1c2ccc3c4c(ccc(c24)C(=O)N1c1cccc(O)c1)CC3	i	i	3.5%	i	13.9%	-13.1%
Cc1cc(C)cc(NS(=O)(=O)c2ccc(-c3cnc(C4CC4)o3)cc2)c1	1.16µM*	i	1.3µM*	4.11µM*	0.651µM*	.
Cc1ccc(C(=O)NC(=S)N2CCN(c3ccc([N+](=O)[O-])cc3)CC2)cc1	i	i	-5.8%	23.1µM*	-11.8%	-17.8%
CC(C(=O)Nc1ccc(OC(F)(F)F)cc1)N1Cc2ccccc2C1=O (centres undefined)	i	.	.	i	.	.
Cc1ccc(NC(=O)c2cc(S(=O)(=O)N3CCOCC3)ccc2F)c(C)c1	i	i	13.1%	13µM*	-17.0%	14.6%
COc1ccccc1-c1cc(C(=O)N/N=C/c2cccs2)c2ccccc2n1	?	i	-28.2%	i	?	62.4%
COc1ccc(-c2cc(N)n(S(=O)(=O)c3c(F)c(F)c(F)c(F)c3F)n2)cc1OC	10.3µM*	10µM*	7.08µM*	9.2µM*	3.98µM*	7.94µM*
COc1ccccc1CNc1nc(NCCNC(C)=O)c2sccc2n1	i	i	16.1%	i	16.8%	0.3%
CSc1nc2c([nH]1)c(=S)n(C)c(=O)n2C	i	i	1.5%	i	-3.3%	-14.1%
COc1ccc(-c2nc(CSc3nnc(C)n4c3cc3oc(C)cc34)c(C)o2)cc1OC	i	.	.	i	.	.
COc1ccc(-n2c(CC3C(=O)N(C)c4ccc(C)cc43)nc3ccccc3c2=O)cc1 (centres undefined)	i	?	.	i	.	-7.7%
CCOC(=O)C1=C(C)NC2=C(C(=O)CCC2)C1c1cn(Cc2ccc(Cl)cc2Cl)nc1-c1ccccc1 (centres undefined)	16.4µM*	i	?	?	?	-16.5%
O=C(Nc1ccc(Cl)cn1)c1cccc(S(=O)(=O)N2CCOCC2)c1	i	i	0.3%	20.6µM*	-3.0%	5.9%
Cc1ccc(NC(=O)c2cc([N+](=O)[O-])ccc2N2CCOCC2)cc1S(=O)(=O)N1CCOCC1	i	i	-19.8%	i	-9.4%	-5.5%
COc1cccc(CN2CCN(c3cccc(C(F)(F)F)c3)CC2)c1OC	i	i	2.8%	20.6µM*	-4.3%	-21.7%
COc1cc(OC)c(NC(=O)N2CCSc3ccccc32)cc1Cl	i	.	.	i	.	.
O=C(N/N=C/c1ccco1)C1CC1c1ccccc1 (centres undefined)	i	i	9.8%	?	-0.6%	10.9%
CC(Oc1ccccc1)C(=O)N(CCC1=CCCCC1)c1c(N)n(Cc2ccccc2)c(=O)[nH]c1=O (centres undefined)	i	i	23.1µM*	i	?	-3.0%
Cc1ccc2cc(CN(Cc3ccco3)C(=O)c3cccs3)c(=O)[nH]c2c1	?	?	4.61µM*	5.17µM*	5.8µM*	0.8%
CC(=O)Nc1cccc(-c2ccnc3c2CC(C)(C(=O)Nc2ccc(Cl)cc2)O3)c1 (centres undefined)	2.31µM*	?	9.2µM*	?	4.11µM*	?
Cn1nc(-c2ccc(Cl)cc2)nc2c(=O)n(C)c(=O)nc1-2	i	.	.	i	.	.
Cc1ccccc1-c1cc(C(=O)Nc2sc(C)c(C)c2C(N)=O)c2ccccc2n1	i	?	?	16.4µM*	?	?
CC(=O)C(C(c1ccccc1)c1c[nH]c2ccccc12)[N+](=O)[O-] (centres undefined)	7.31µM*	i	?	?	23.1µM*	.
Cc1cc2nc(-c3ccc[nH]c3=O)[nH]c2cc1C	i	.	18.4µM*	?	18.4µM*	.
Nc1cccc(-c2nc3ccc(C(=O)c4ccccc4)cc3[nH]2)c1	6.51µM*	?	13µM*	3.66µM*	10.3µM*	.
SMILES	KB-3-1 tox	ATXN viability	HT1080-NT tox	KB-V1 MDR tox	HT1080 IDH1KD tx	ATXN2 expr inh
Cc1cc(/C=C2\C=Cc3ccccc32)cc(C)c1[N+](=O)[O-]	i	.	.	i	.	.
Cc1ccc(CNC(=O)c2nc(S(=O)(=O)Cc3ccc(C)cc3)ncc2Cl)cc1	?	i	.	?	.	5.5%
CCNC(=O)c1ccccc1NC(=O)c1cccc(S(=O)(=O)N2CCC(C)CC2)c1	i	i	-1.4%	16.4µM*	-17.3%	-18.6%
COc1ccc(-n2sc3ccc(F)cc3c2=O)cc1	?	25.1µM*	?	?	?	?
S=C(NCCCN1CCOCC1)N1CCN(c2nc(-c3ccccc3)cs2)CC1	i	i	18.4µM*	i	23.1µM*	?
Cc1ccc(OCC(=O)OCc2cc(=O)n3nc(C4CCCCC4)sc3n2)cc1	i	i	.	?	.	13.1%
COc1ccc(NS(=O)(=O)c2ccc(OC)c(NC(=O)CCC3CCCCC3)c2)cc1	i	i	-0.9%	11.6µM*	10.1%	1.0%
O=C(Nc1ccc(-n2nncc2-c2ccco2)cc1)c1ccc(F)cc1	i	i	-9.5%	16.4µM*	-16.3%	-0.5%
CCC(C)N1C(=O)/C(=C/c2c(NCCCOC(C)C)nc3c(C)cccn3c2=O)SC1=S (centres undefined)	i	?	14.1%	6.51µM*	12.6%	-19.9%
CCc1ccc(/C=C2\SC(=S)N(CCCC(=O)Nc3ccccc3C(=O)O)C2=O)cc1	i	i	0.2%	?	?	-31.1%
CCC(=NCCc1c(C)[nH]c2ccc(C)cc12)C1=C(O)CC(c2ccccc2)CC1=O (centres undefined)	0.731µM*	i	?	i	1.3µM*	-13.8%
COc1cc(/C=N/OCC(=O)Nc2cc(C)cc(C)c2)ccc1OCc1ccc(Cl)cc1	?	i	8.7%	20.6µM*	-4.0%	44.8%
Cc1cc(C)cc(NC(=O)c2ccc3c(c2)nnn3C2CCCC2)c1	?	i	.	?	.	?
COc1ccc(S(=O)(=O)N2CCC3(CC2)OCCN3S(=O)(=O)c2cccs2)cc1	i	?	-2.5%	8.2µM*	5.2%	6.8%
CCn1nnnc1NCc1ccc(OCc2c(F)cccc2Cl)c(OC)c1	i	i	22.5%	?	-11.8%	.
Cc1ccc(S(=O)(=O)N2CCC3(CC2)OCCN3S(=O)(=O)c2cccs2)cc1	i	i	?	i	-19.3%	-13.0%
COc1ccccc1/C=C/c1cncc(/C=C/c2ccccc2OC)c1	?	.	.	i	.	.
COc1cc(-c2nnc(NC(=O)CCS(=O)(=O)c3ccccc3)o2)cc(OC)c1OC	i	?	20.6µM*	i	?	57.4%
C=CCN=C1S/C(=C/c2cccc([N+](=O)[O-])c2)C(=O)N1CC=C	?	i	?	i	?	-0.8%
O=C(Nc1nnc(Cc2ccccc2)s1)c1ccco1	i	i	?	i	14.1%	26.9%

High-throughput results (PubChem)
